What all share (test): DAPPL (digital affinity profiling via proximity ligation, sequencing); 10 mM Tris-HCl pH 7.5, 50 mM NaCl, 1 mM DTT, 4% glycerol, room temperature, 30 min; GST-TFs on glutathione beads, 16-mer random dsDNA library, 0.1% formaldehyde crosslink after washing; high values mean tight binding
The target of one assay is T1, FLI1 (Homo sapiens, UniProt Q01543 1-452).
T1 sequence: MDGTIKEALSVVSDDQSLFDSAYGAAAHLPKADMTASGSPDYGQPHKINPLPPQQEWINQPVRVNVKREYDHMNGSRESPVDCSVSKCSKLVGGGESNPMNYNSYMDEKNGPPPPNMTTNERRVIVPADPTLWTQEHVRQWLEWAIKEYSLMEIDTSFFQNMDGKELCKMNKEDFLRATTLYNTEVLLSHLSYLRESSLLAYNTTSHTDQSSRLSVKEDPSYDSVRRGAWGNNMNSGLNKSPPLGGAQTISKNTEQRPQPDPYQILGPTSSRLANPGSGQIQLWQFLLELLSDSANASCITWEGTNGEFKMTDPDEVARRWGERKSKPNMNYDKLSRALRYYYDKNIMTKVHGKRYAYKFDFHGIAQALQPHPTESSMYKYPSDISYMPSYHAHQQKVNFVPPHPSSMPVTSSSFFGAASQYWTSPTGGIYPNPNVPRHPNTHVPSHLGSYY
To be noted: protein: recombinant; tags: N-terminal GST; dsDNA, one strand shown. In short, it runs like this: (§1)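 The binding signal reported is, for every hexamer, its read frequency for a factor over its read frequency for the tag-only sample. Reads came from pools of yeast-expressed, GST-fused human transcription factors on glutathione beads, barcoded with DNA and mixed with that sample, which were incubated with 200 nmole of a random double-stranded 16-mer DNA library in Tris/NaCl/DTT/glycerol buffer at room temperature for 30 min. After washing, the pools were crosslinked with 0.1% formaldehyde, proximity-ligated with BsaI/T4 ligase for 1 h at 37 °C, PCR-amplified and sequenced on an Illumina NextSeq500.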

In another assay the target is T2, ELK1 (Homo sapiens, UniProt P19419 1-428).
T2 sequence: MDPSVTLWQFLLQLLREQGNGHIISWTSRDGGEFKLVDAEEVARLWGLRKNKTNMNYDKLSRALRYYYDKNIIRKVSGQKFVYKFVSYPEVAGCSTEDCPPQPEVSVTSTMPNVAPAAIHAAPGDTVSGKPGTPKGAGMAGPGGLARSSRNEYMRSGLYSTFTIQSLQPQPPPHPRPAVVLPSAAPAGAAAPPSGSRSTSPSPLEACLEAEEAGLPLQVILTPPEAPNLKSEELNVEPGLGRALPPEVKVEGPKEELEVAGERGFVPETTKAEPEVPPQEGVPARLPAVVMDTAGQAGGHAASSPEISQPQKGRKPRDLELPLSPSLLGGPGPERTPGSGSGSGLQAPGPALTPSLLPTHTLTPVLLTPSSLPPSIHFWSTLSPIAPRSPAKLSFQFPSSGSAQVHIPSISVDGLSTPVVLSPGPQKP
The settings on record: protein: recombinant; tags: N-terminal GST; dsDNA, one strand shown. In short, it runs like this: as §1

The target in a further assay is T3, GABPA (Homo sapiens, UniProt Q06546 1-454).
T3 sequence: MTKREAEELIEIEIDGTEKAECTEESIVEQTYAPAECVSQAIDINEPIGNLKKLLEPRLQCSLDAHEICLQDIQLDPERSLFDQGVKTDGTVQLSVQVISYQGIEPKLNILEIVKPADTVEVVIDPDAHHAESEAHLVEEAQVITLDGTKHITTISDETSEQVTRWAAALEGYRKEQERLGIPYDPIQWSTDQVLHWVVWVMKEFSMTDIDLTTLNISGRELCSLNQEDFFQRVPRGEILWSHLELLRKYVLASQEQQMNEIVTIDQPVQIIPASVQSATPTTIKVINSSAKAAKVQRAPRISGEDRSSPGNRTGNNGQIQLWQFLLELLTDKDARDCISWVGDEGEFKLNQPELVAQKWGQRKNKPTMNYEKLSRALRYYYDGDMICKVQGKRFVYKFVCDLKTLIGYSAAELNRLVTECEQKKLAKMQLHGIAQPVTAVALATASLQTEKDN
The settings on record: protein: recombinant; tags: N-terminal GST; dsDNA, one strand shown. In short, it runs like this: as §1

Another assay addresses T4, ERG (Homo sapiens, UniProt P11308 1-479).
T4 sequence: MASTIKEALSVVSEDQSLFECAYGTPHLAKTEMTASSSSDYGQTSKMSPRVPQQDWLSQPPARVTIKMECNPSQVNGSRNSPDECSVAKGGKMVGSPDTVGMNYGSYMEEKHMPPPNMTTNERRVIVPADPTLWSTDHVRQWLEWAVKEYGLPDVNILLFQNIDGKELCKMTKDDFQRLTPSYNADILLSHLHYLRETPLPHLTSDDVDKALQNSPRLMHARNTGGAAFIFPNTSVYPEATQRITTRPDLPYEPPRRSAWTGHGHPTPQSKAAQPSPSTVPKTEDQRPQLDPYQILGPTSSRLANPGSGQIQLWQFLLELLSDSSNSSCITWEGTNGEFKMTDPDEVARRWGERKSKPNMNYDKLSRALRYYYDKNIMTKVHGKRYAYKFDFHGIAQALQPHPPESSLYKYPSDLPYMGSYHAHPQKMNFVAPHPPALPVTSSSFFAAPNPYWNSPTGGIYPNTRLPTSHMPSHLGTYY
To be noted: protein: recombinant; tags: N-terminal GST; dsDNA, one strand shown. In short, it runs like this:
as §1

A further assay deals with ELF1 (Homo sapiens, UniProt P32519 1-619). The settings on record: protein: recombinant; tags: N-terminal GST; dsDNA, one strand shown. A digest of the protocol: as §1
The target in a further assay is T5, EHF (Homo sapiens, UniProt Q9NZC4 1-300).
T5 sequence: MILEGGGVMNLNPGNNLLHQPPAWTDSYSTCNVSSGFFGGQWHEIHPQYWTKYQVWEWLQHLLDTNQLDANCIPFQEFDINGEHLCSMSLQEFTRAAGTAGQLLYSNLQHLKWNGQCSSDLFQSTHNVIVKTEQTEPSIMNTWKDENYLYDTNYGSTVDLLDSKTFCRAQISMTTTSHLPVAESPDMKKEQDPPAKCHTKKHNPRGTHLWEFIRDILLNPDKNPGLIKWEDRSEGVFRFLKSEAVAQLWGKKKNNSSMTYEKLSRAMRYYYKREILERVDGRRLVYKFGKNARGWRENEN
To be noted: protein: recombinant; tags: N-terminal GST; dsDNA, one strand shown. In short, it runs like this:
as §1

A further assay deals with SPI1 (Homo sapiens, UniProt P17947 1-270). To be noted: protein: recombinant; tags: N-terminal GST; dsDNA, one strand shown. A digest of the protocol: as §1
Another assay concerns the target SPIB (Homo sapiens, UniProt Q01892 1-262). The settings on record: protein: recombinant; tags: N-terminal GST; dsDNA, one strand shown. In short, it runs like this:
as §1

Another assay has as its target T6, ELK3 (Homo sapiens, UniProt P41970 1-407).
T6 sequence: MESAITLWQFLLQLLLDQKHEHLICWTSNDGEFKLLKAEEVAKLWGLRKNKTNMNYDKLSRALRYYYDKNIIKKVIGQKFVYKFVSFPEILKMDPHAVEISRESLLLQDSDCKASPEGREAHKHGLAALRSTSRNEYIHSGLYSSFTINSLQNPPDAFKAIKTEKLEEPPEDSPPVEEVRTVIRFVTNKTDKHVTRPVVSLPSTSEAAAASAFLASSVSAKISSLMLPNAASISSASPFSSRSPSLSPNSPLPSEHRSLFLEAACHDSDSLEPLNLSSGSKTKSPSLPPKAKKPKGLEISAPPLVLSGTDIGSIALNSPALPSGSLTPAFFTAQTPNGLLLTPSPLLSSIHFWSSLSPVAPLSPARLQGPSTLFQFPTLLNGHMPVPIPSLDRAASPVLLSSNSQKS
The settings on record: protein: recombinant; tags: N-terminal GST; dsDNA, one strand shown. In short, it runs like this: as §1

Another assay has as its target T7, FEV (Homo sapiens, UniProt Q99581 1-238).
T7 sequence: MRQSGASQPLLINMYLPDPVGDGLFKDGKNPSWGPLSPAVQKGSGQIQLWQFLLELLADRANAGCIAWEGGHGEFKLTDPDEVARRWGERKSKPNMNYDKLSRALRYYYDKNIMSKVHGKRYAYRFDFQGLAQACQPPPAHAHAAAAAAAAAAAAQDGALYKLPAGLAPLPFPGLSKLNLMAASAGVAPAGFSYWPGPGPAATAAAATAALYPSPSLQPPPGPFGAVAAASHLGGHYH
To be noted: protein: recombinant; tags: N-terminal GST; dsDNA, one strand shown. A digest of the protocol:
as §1

In the next assay the target is ETV5 (Homo sapiens, UniProt P41161 1-510). To be noted: protein: recombinant; tags: N-terminal GST; dsDNA, one strand shown. A digest of the protocol:
as §1

For a further assay, the target named is HSF1 (Homo sapiens, UniProt Q00613 1-529). The settings on record: protein: recombinant; tags: N-terminal GST; chain copies: 3; dsDNA, one strand shown. In short, it runs like this:
as §1

A further assay deals with T8, SPIC (Homo sapiens, UniProt Q8N5J4 1-248).
T8 sequence: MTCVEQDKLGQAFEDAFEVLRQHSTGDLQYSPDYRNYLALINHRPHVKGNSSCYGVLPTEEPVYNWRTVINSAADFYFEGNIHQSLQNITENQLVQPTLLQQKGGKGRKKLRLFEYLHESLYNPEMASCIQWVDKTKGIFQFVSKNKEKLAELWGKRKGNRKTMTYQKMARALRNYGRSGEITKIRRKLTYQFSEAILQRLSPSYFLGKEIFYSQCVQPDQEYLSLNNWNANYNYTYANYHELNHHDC
To be noted: protein: recombinant; tags: N-terminal GST; dsDNA, one strand shown. A digest of the protocol:
as §1

Another assay addresses ELF4 (Homo sapiens, UniProt Q99607 1-663). To be noted: protein: recombinant; tags: N-terminal GST; dsDNA, one strand shown. In short, it runs like this:
as §1

The next assay concerns the target T9, ELK4 (Homo sapiens, UniProt P28324-2 1-405).
T9 sequence: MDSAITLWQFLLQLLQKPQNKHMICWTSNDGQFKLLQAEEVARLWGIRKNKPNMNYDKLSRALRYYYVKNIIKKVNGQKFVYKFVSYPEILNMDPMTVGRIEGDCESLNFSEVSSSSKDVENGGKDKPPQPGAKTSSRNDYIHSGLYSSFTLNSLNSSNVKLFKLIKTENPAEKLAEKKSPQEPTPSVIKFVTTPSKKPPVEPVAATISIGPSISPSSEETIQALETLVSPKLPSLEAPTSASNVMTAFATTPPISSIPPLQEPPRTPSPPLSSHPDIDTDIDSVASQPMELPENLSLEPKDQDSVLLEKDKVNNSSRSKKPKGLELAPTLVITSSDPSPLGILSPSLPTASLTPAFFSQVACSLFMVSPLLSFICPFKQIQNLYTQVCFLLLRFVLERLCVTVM
The settings on record: protein: recombinant; tags: N-terminal GST; dsDNA, one strand shown. In short, it runs like this:
as §1

The target in a further assay is T10, ETV2 (Homo sapiens, UniProt O00321 1-342).
T10 sequence: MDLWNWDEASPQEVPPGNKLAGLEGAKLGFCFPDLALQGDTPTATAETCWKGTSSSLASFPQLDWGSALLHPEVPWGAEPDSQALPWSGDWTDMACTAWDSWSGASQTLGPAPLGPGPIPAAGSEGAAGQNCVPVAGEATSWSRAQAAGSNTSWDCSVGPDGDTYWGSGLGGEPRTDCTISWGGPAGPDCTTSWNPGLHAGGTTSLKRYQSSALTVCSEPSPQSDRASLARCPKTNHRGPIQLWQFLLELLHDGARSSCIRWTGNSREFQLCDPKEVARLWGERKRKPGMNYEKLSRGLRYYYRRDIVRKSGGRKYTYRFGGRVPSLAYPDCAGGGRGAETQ
To be noted: protein: recombinant; tags: N-terminal GST; dsDNA, one strand shown. In short, it runs like this: as §1

For a further assay, the target named is T11, ELF3 (Homo sapiens, UniProt P78545 1-371).
T11 sequence: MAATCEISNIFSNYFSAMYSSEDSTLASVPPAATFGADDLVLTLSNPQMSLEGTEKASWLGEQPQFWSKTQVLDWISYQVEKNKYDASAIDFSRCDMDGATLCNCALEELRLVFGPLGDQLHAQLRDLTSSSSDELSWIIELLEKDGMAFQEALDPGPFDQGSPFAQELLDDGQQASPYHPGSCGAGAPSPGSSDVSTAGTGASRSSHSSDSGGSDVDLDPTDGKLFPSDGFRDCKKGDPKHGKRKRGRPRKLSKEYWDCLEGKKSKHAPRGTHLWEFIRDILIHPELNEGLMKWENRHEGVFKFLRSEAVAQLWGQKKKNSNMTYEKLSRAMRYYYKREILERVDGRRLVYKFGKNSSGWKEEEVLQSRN
To be noted: protein: recombinant; tags: N-terminal GST; dsDNA, one strand shown. A digest of the protocol:
as §1

A further assay concerns the target CRX (Homo sapiens, UniProt O43186 1-299). To be noted: protein: recombinant; tags: N-terminal GST; dsDNA, one strand shown. A digest of the protocol: as §1
A further assay has as its target ETV1 (Homo sapiens, UniProt P50549 1-477). The settings on record: protein: recombinant; tags: N-terminal GST; dsDNA, one strand shown. In short, it runs like this:
as §1

Chain of ETV5 (P41161 whole entry): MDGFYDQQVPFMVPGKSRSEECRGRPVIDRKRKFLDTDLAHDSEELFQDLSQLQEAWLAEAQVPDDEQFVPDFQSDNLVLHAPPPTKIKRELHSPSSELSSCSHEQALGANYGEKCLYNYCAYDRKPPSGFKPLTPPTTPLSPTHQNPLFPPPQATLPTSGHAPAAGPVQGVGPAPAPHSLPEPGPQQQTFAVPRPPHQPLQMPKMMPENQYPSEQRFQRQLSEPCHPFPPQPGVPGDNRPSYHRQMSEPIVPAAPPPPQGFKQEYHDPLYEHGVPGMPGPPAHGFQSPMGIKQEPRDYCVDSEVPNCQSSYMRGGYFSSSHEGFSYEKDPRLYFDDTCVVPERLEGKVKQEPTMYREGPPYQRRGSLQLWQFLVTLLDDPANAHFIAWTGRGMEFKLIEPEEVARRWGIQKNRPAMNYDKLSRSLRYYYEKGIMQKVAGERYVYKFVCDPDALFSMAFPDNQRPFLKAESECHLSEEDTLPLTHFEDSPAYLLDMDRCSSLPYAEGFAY
Chain of SPIB (Q01892 whole entry): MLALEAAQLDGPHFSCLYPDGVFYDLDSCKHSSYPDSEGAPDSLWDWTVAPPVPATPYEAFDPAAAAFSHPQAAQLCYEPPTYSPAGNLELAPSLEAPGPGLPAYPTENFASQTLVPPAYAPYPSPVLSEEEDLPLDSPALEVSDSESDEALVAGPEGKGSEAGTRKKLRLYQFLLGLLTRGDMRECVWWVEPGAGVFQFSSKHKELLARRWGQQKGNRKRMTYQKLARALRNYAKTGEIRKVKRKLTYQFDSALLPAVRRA
Chain of ETV1 (P50549 whole entry): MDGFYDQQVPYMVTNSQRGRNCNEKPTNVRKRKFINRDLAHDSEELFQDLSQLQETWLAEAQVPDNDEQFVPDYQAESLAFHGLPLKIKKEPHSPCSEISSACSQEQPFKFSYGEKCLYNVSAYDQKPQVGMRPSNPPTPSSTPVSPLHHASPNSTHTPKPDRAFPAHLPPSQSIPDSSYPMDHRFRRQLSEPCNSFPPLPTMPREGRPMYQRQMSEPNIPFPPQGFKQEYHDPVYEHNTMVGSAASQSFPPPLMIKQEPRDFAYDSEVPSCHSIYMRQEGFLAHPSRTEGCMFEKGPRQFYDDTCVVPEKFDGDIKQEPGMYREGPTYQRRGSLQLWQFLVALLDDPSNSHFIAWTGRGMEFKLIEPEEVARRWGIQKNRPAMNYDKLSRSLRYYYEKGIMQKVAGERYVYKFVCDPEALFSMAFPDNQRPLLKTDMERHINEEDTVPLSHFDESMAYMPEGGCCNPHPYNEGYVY
Chain of CRX (O43186 whole entry): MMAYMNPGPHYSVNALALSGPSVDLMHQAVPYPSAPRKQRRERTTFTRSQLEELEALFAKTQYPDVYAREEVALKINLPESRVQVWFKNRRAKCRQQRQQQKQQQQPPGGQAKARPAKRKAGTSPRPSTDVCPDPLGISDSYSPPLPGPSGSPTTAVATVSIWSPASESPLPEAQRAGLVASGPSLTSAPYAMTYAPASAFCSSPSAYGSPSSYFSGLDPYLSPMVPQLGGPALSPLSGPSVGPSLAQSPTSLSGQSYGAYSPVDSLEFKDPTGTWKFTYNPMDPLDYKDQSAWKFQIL
Chain of ELF4 (Q99607 whole entry): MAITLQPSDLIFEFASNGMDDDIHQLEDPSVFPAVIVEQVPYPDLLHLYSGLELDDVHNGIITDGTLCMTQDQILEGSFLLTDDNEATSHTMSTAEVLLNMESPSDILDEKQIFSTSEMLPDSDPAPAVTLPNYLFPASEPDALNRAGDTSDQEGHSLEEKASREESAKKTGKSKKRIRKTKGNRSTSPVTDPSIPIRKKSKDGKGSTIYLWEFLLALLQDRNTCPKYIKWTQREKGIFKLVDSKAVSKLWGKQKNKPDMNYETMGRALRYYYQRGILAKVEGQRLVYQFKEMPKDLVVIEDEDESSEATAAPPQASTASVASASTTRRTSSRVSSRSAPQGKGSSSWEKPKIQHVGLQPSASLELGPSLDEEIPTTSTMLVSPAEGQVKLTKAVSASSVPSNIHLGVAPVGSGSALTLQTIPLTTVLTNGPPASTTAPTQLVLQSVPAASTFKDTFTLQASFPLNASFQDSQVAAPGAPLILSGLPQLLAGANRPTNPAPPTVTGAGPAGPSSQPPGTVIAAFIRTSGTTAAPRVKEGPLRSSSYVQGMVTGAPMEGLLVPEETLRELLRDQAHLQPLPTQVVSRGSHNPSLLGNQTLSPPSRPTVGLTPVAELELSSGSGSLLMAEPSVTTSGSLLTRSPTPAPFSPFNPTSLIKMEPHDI
Chain of ELF1 (P32519 whole entry): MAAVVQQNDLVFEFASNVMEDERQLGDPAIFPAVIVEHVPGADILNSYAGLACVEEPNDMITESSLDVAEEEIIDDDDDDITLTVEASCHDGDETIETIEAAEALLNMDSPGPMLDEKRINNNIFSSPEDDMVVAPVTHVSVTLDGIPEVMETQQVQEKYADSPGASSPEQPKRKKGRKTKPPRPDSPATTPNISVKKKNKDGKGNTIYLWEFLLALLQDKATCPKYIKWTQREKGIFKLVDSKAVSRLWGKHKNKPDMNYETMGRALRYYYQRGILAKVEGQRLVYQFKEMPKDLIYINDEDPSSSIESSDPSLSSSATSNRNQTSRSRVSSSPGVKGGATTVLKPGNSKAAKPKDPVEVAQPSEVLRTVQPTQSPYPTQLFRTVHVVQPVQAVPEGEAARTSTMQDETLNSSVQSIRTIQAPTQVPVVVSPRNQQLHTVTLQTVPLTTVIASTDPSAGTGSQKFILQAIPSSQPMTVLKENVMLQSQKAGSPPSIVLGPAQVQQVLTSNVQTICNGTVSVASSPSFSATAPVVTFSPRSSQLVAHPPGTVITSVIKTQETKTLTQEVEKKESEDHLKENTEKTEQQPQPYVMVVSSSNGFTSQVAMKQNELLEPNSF
Chain of HSF1 (Q00613 whole entry): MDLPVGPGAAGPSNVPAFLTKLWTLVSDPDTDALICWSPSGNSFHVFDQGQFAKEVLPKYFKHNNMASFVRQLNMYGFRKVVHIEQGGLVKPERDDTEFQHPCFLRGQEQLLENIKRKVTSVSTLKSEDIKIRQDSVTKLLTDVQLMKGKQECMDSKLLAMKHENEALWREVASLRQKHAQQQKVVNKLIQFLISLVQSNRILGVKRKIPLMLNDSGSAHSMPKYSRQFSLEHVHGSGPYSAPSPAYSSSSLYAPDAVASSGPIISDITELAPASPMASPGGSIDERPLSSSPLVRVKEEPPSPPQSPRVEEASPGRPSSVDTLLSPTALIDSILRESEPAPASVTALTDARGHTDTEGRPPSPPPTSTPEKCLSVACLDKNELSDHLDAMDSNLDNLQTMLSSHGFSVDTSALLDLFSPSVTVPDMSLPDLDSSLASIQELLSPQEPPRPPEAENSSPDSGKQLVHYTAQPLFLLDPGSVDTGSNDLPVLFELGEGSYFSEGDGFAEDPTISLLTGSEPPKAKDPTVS

Turning to CTTACA, the binding signal with FLI1 was 1.28 fold enrichment (6-mer frequency, TF over GST control); with ELK1, 1.3 fold enrichment (6-mer frequency, TF over GST control); in the assay with GABPA it was 1.32 fold enrichment (6-mer frequency, TF over GST control); with ERG, 1.21 fold enrichment (6-mer frequency, TF over GST control); in the assay with ELF1, 1.24 fold enrichment (6-mer frequency, TF over GST control); with EHF it was 1.33 fold enrichment (6-mer frequency, TF over GST control). Also, the binding signal is 1.22 fold enrichment (6-mer frequency, TF over GST control) with SPI1; 1.21 fold enrichment (6-mer frequency, TF over GST control) with SPIB; 1.24 fold enrichment (6-mer frequency, TF over GST control) in the assay with ELK3; 1.18 fold enrichment (6-mer frequency, TF over GST control) in the assay with FEV; 1.31 fold enrichment (6-mer frequency, TF over GST control) in the assay with ETV5; 1.31 fold enrichment (6-mer frequency, TF over GST control) with HSF1. Moreover, the binding signal with SPIC was 1.27 fold enrichment (6-mer frequency, TF over GST control); with ELF4 it was 1.25 fold enrichment (6-mer frequency, TF over GST control); with ELK4 it was 1.3 fold enrichment (6-mer frequency, TF over GST control); in the assay with ETV2, 1.28 fold enrichment (6-mer frequency, TF over GST control); in the assay with ELF3, 1.41 fold enrichment (6-mer frequency, TF over GST control); in the assay with CRX, 1.6 fold enrichment (6-mer frequency, TF over GST control). The binding signal with ETV1 was 1.24 fold enrichment (6-mer frequency, TF over GST control).
